TEAD-YAP inh – TEAD-YAP interaction inhibition; inhibition, % at 9.12 µM; HEK-TIYL cells, TEAD-Gal4/YAP UAS-luciferase luminescence; actives 1.4% (n = 640,000); AID 1259422; in the data active = inhibition above about 32%;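 note: 0% = median of test compound wells and 100% = reference inhibitor wells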
GPR151 ag – activates the human receptor GPR151 | Q8TDV0 | PathHunter beta-arrestin GPR151 cells, luminescence | activation, % at 11.2 µM | actives 1% (n = 650,000); in the data active = activation above about 4.9%;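 note: 0% = median of compound wells and 100% = cells with positive control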
FBW7 act – human FBW7 E3 ligase activation, primary screen; actives 0.13% (n = 650,000); normalized activity (activation), % at 26.1 µM; Q969H0; AID 1259310; AlphaScreen FBW7–phospho-cyclin E peptide binding, activator screen; in the data active = normalized activity above about 1.9%;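 note: purified mutant Fbw7 with reduced substrate affinity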
Target sequence (Q969H0 whole entry, looked up): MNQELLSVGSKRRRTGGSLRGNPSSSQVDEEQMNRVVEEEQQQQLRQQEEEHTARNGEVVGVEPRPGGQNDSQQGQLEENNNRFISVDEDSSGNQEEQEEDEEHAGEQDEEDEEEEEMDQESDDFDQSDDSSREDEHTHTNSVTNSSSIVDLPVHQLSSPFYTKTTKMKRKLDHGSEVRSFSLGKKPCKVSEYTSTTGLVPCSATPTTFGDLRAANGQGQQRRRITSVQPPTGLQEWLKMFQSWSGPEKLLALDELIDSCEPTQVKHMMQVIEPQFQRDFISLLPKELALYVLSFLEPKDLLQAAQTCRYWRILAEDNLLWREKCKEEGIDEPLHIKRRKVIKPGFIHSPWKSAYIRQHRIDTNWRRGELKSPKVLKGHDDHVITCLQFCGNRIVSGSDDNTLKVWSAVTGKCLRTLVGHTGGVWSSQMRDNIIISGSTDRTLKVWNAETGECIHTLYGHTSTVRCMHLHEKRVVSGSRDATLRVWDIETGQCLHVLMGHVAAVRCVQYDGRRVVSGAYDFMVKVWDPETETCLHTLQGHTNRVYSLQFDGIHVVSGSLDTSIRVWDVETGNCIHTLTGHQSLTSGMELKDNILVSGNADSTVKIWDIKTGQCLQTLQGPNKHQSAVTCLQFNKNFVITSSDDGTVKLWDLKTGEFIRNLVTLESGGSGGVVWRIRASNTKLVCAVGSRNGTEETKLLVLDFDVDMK
MITF primary – inhibitors of human MITF. AID 1259374. actives 0.91% (n = 650,000). AlphaScreen MITF homodimerization, bead proximity signal. O75030. inhibition, % at 2.6 µM; in the data active = inhibition above about 50%;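 note: 0% = vehicle wells with protein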
Starred values were filed as active, the others as inactive; ! = a repeat was not active. An excerpt weighted towards active compounds, which were near 3.5% of everything screened.

SMILES	TEAD-YAP inh	GPR151 ag	FBW7 act	MITF primary
O=C(Nc1ccc(Oc2ccccc2)cc1)c1ccc2c(=O)n(-c3cc(C(F)(F)F)ccc3Cl)c(=S)[nH]c2c1	36*	0	0	-7
NC(=S)/N=C1\CCN(c2cccc(C(F)(F)F)c2)N1	35*	-1	0	-4
CC(=O)Nc1ccc(NC(=O)C2CCN(c3nc4ccccc4s3)CC2)cc1	36*	-2	0	43
CCOC(=O)C1=C(C)N(c2ccc(OC)cc2)C(=O)/C1=C\c1ccc2c(c1)OCO2	-1	0	0	0
CCc1ccc(N2C(=O)C3CC(c4ccccc4)=C4C5C=CC(C6C(=O)N(c7ccc(CC)cc7)C(=O)C56)C4C3C2=O)cc1 (stereo unspecified)	15	1	0	6
CC(Oc1cccc(Cl)c1)C(=O)N1CCN(c2ccccn2)CC1 (stereo unspecified)	10	0	0	2
O=C(c1ccc(S(=O)(=O)c2ccc(Br)cc2)c([N+](=O)[O-])c1)N1CCN(c2ccc(F)cc2)CC1	11	1	0	-12
Cn1c2ccccc2c2nnc(N/N=C/c3ccccn3)nc21	36*	0	-1	45
Cc1cccc(N2CCN(C(=O)c3ccc(S(=O)(=O)c4ccc(F)cc4)c([N+](=O)[O-])c3)C(C)C2)c1 (stereo unspecified)	54*	3	0	14
CCc1nn(CC(=O)NC(C)C)c(=O)c2cc3sccc3n12	7	0	0	4
COCCCNCCOCCOc1ccc(C)cc1[N+](=O)[O-]	6	0	0	30
CC1CN(c2ncnc(N)c2[N+](=O)[O-])CC(C)O1 (stereo unspecified)	28	0	0	9
O=c1[nH]c(O)c(C=NCc2cccs2)c(=O)[nH]1	4	0	0	-3
CN(C)c1ccc(/C=N/NC(=O)Cn2c(-c3ccccn3)nc3ccccc32)cc1	4	0	0	14
COc1ccc(C(=O)Nn2c(SCC(=O)NCCc3ccc(OC)c(OC)c3)nc3ccccc3c2=O)cc1	78*	0	0	28
COc1cc(/C=C2\N=C(c3ccc(C)cc3)OC2=O)ccc1OCc1ccccc1Cl	-6	-1	0	-1
CC(=O)c1cccc(-c2nc(NCCN(C(C)C)C(C)C)c3ncn(-c4ccsc4)c3n2)c1	49*	-1	0	3
Cc1ccc(CNC(=O)c2ccc(C)cc2)cc1	-20	0	1	28
COc1ccc2oc(C(=O)c3ccc(Cl)cc3)c(N)c2c1	-87	0	1	14
CCn1c(SCC(N)=O)nc2c(c1=O)SCC2	-1	0	0	6
Cc1onc(-c2ccccc2Cl)c1-c1nc(-c2cccnc2)no1	58*	-2	0	4
COc1ccc(OC)c(CNS(=O)(=O)c2ccc3c(c2)oc(=O)n3C)c1	20	-1	0	2
CC(C)(C)c1ccc(C(=O)NCCOc2ccccc2Cl)cc1	66*	2	0	13
Cc1cc(/C=C2\Sc3ccccc3N2C)cc(C)[n+]1CCCN1CCOCC1	41*	0	0	1
COc1cccc(-c2nc(-c3ccccn3)no2)c1	86*	-12	1	-7
SMILES	TEAD-YAP inh	GPR151 ag	FBW7 act	MITF primary
Cc1ccc(C)c(NC(=O)C23CCC(C)(C(=O)C2=O)C3(C)C)c1 (stereo unspecified)	-3	3	0	1
Cc1cc(Cl)nc(Cl)c1C(=O)N(C)Cc1ccccc1	15	0	0	-5
CCOc1ccccc1N1CC(O)=C(c2nc3ccccc3[nH]2)C1=N	54*	0	0	8
CCC(=O)N1c2ccccc2NC2=C(C(=O)CC(C)(C)C2)C1c1ccc(N(C)C)cc1 (stereo unspecified)	16	0	0	2
CC(C)(C)OC(=O)N1CCC[C@H](Nc2ccnc(Cl)n2)C1	-41	1	0	3
Cc1nnc(CNC(=O)c2cnn(-c3ccccc3)c2C)o1	3	1	0	6
COc1ccc(-c2noc(CN(Cc3ccccn3)CC3CCCO3)n2)c(OC)c1OC (stereo unspecified)	39*	1	0	-4
Cc1ccccc1C(=O)Nc1ccc(-c2nc3ccc(NC(=O)c4ccccc4C)cc3[nH]2)cc1	76*	1	0	11
CCOc1ccc(S(=O)(=O)Nc2cc(C(=O)OC)ccc2C)cc1	55*	0	0	1
CCOC(=O)c1cc(-c2ccc(N(CC)CC)cc2)no1	-58	0	5.3*	11
N[C@@H](Cc1ccc(Cl)cc1)c1nc2ccc(-c3cn[nH]c3)cc2c(=O)[nH]1	86*	-1	-1	13
CNC[C@H](O)c1ccc(O)c(O)c1	-11	0	0	56*!
O=C(NC1CCN(Cc2ccccc2)CC1)c1ccc2cncc(-c3ccccc3)c2n1	65*	1	0	16
COc1cc(C2C3=C(CC(C)(C)CC3=O)OC3=C2C(=O)CC(C)(C)C3)ccc1OCc1ccc(F)cc1	-5	-2	2.0*	21
CC(C)Oc1ccc(C(=O)Nc2nc(-c3ccc(F)cc3F)cs2)cc1	38*	-1	0	-10
COc1cc(/C=C2\SC(=Nc3ccccc3)N(c3ccccc3)C2=O)ccc1OCC(=O)Nc1cc(C)ccc1C	5	0	0	2
CN(C)CCN(C)Cc1ccc(N(C)C)cc1	13	1	0	45
CC(C)Sc1ccc(C(=O)Nc2nccs2)cc1	55*	-6	0	20
Cc1ccc2ccc(C(Nc3ccccn3)c3ccc([N+](=O)[O-])cc3)c(O)c2n1 (stereo unspecified)	28	-1	-1	13
CC1=C(C(=O)OCCc2ccccc2)C(c2ccc(Cl)cc2Cl)C2=C(CC(C)(C)CC2=O)N1 (stereo unspecified)	-1	2	2.1*	19
CC(=O)NC(c1ccccc1)c1cc(Cl)c2cccnc2c1O (stereo unspecified)	76*	0	0	63*
CCSc1ncc(Cl)c(C(=O)N2CCN(c3ccccc3OC)CC2)n1	60*	1	0	9
COC(=O)c1cccc(OCC(O)Cn2c(C)nc3ccccc32)c1 (stereo unspecified)	39*	1	0	5
Cc1cccc(C)c1OCC(=O)N/N=C/c1ccccc1O	51*	1	0	13
c1ccc2c(c1)nc(NCCCN1CCOCC1)c1nnnn12	-8	-2	0	7
CCOc1ccc(NC(=O)C2CC(O)CN2C(=O)Nc2ccccc2F)cc1 (stereo unspecified)	-4	-1	0	5
COc1ccc(/C=C/C(=O)N2c3ccc(OC)cc3C(C)=CC2(C)C)cc1	-2	0	0	8
CC(C)c1ccc(C#N)c(SCC(=O)Nc2ccccc2C(=O)O)n1	0	0	3.9*	-10
O=C(Nc1ccc2c(c1)CN(C(=O)Cn1cncn1)CC2)c1ccccc1Cl	47*	-1	0	4
CC1CCN(CC(=O)Nc2ccc(Br)cc2)CC1	-25	1	0	-3
